PubChem BioAssay AID1117283 (Broad Institute, 2014)
Entries with a potency or affinity are not part of this list. Active and inactive are the calls of the source.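 How the source made its calls: active means fluorescent signal decreased by at least 40%; inconclusive means no clear call, values can overlap the other calls; inactive means the rest, including activity opposite to the expected direction.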

Assay: inhibition of fibronectin matrix deposition – AH1F cells, Alexa488-fibronectin fluorescence, cherry-pick, set 2, dose response (AID 1117283);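 further: AH1F fibroblasts given Alexa488-labelled fibronectin at 24 nM final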

| SMILES | outcome |
| --- | --- |
| CC(C)C(=O)Nc1ccc2c(c1)C(=O)N(C)[C@@H]1CC[C@H](CC(=O)O)O[C@@H]1CO2 | inactive |
| O=C(Nc1ccccc1F)N1C[C@@H]2[C@H](c3ccccc31)[C@H](CO)N2C(=O)C1CCOCC1 | inactive |
| CCN(Cc1ccncc1)C(=O)c1ccc2c(c1)S(=O)(=O)c1ccccc1C2=O | inactive |
| O=S(=O)(c1ccccc1F)N1CC[C@H]2[C@H](CO)Nc3ccc(-c4cccc(F)c4)cc3[C@H]21 | inactive |
| C[C@@H]1CN([C@H](C)CO)C(=O)c2cccc(NC(=O)Nc3ccc(C(F)(F)F)cc3)c2O[C@H]1CN(C)C(=O)Nc1cccc2ccccc12 | inactive |
| CCOC(=O)c1nnn(-c2ccc(OC)cc2)c1N | inactive |
| Cc1c(NC(=O)c2ccc3nsnc3c2)cccc1[N+](=O)[O-] | inactive |
| Cc1ccccc1S(=O)(=O)N1CC[C@H]2[C@H](CO)Nc3ccc(-c4ccc(C#N)cc4)cc3[C@H]21 | inactive |
| N#Cc1ccc(-c2ccc3c(c2)[C@@H]2[C@@H](CCN2S(=O)(=O)c2cccc(F)c2)[C@H](CO)N3)cc1 | inactive |
| COc1cccc(CN2CCN(C(=O)c3ccc(-c4ccccc4)cc3)CC2)c1OC | inactive |
| C[C@H](O)C#Cc1ccc2c(c1)O[C@H](CN(C)C)[C@H](C)CN([C@H](C)CO)S2(=O)=O | inactive |
| C[C@@H]1CN([C@H](C)CO)C(=O)c2cc(-c3ccccc3)cnc2O[C@H]1CN(C)C(=O)c1cccc(F)c1 | inactive |
| Cc1ccc(S(=O)(=O)N2CC[C@@H]3[C@H]2c2cc(-c4cccc(C(=O)N(C)C)c4)ccc2N[C@@H]3CO)cc1 | inactive |
| Cc1cccc(NC(=O)c2ccc(C3SCC(=O)N3CCc3ccccc3)cc2)c1 (stereo not given) | inactive |
| CC(C)CNC(=O)c1coc(=O)c(Br)c1 | inactive |
| C[C@H](O)C#Cc1ccc2c(c1)O[C@H](CN(C)C)[C@@H](C)CN([C@H](C)CO)S2(=O)=O | inactive |
| CCCCNC(=O)Nc1nc2ccc(CC)cc2s1 | inactive |
| COc1ccc(CN(C2CCCC2)S(=O)(=O)c2ccc(-n3cnnn3)cc2)cc1OC | inactive |
| COC(=O)c1cn(CC(=O)NCc2ccco2)c2ccccc12 | inactive |
| C[C@@H]1CN([C@@H](C)CO)C(=O)c2cc(-c3ccccc3)cnc2O[C@H]1CN(C)Cc1ccccc1 | inactive |
| Cc1cccc(NC(=O)c2ccc(S(=O)(=O)N3CCCCC3)cc2)n1 | inactive |
| Cc1ccc(C(O)c2ncc(-c3cccc4ccccc34)[nH]2)cc1F (stereo not given) | inactive |
| CCCCOc1ccc(C(C)NC(=O)C2CCCN(S(=O)(=O)CCC)C2)cc1 (stereo not given) | inactive |
| N#C[C@@H]1[C@H](c2ccccc2C2=CCCCC2)[C@@H](CO)N1S(=O)(=O)c1ccccc1 | inactive |
| C[C@@H]1CN([C@H](C)CO)C(=O)c2cc(NC(=O)CCCN(C)C)ccc2O[C@H]1CN(C)Cc1ccc(-c2ccccc2)cc1 | inactive |
